RXFP1 agonist – qHTS Assay for Agonists of the Relaxin Receptor RXFP1 | Relaxin receptor 1 (Homo sapiens), Q9HBX9 | hit rate 0.3% among 370,000 | HEK293T-RXFP1 cAMP TR-FRET, 30 min; response scale: percent of porcine relaxin response, buffer zero | AID 2676, 2010 | Potency, µM (series often up to 57.5 µM), inactives show top-dose activation, usual class: activators; active means well fitted activation curve with a large enough effect; inconclusive means small, poorly fitted or top-dose-only effect; further: potency means the concentration at half of the fitted maximal effect; on the % scale 0 is the no-effect control and ±100 the full control effect; nearly all actives have a fitted effect of over 60% in size
Target sequence (Q9HBX9 whole entry, looked up): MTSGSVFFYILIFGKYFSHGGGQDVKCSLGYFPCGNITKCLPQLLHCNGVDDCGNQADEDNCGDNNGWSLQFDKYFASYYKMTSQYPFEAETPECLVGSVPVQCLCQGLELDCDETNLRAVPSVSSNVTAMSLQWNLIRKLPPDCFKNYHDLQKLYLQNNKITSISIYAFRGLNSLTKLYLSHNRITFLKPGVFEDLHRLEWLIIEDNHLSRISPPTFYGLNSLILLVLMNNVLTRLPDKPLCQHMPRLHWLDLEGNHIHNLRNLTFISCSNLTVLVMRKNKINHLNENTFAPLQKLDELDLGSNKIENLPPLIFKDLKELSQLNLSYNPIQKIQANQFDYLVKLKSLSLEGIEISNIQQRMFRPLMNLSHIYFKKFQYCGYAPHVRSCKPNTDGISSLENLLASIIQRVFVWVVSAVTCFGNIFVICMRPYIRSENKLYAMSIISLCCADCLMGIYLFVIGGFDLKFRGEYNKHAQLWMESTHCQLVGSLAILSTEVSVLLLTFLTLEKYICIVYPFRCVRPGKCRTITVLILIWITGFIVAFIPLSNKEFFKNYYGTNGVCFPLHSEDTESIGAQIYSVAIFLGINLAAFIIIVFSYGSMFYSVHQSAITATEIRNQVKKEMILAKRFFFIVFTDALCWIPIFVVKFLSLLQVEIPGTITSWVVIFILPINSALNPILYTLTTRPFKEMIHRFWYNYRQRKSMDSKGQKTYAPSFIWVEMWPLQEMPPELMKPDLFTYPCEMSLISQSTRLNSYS
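HEK293T cells stably expressing RXFP1 were pretreated with the PDE4 inhibitor Ro 20174, exposed to compounds for 30 min at 37C, lysed, and cAMP was read by TR-FRET. Data normalized to buffer (basal) and 29 nM porcine relaxin (100%).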
RXFP1 antagonist – qHTS Assay for Antagonists of the Relaxin Receptor RXFP1; AID 1259400, 2018; activity change, negative = inhibition, % at 57.5 µM; Relaxin receptor 1 (Homo sapiens), Q9HBX9; hit rate 0.59% among 350,000; HEK293-RXFP1, relaxin-stimulated cAMP HTRF, 30 min; hits give low values;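 active means activity change of -60% or lower, but not beyond a set lower limit; inconclusive means change between -60% and -40%, or beyond the set limit; inactive means change above -40%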; further: on the % scale 0 is the no-effect control and ±100 the full control effect
gsp antagonist – qHTS for Antagonists of gsp, the Etiologic Mutation Responsible for Fibrous Dysplasia/McCune-Albright Syndrome: qHTS; Potency, µM (series often up to 76.9 µM), for the others: top-dose activity change, negative = inhibition, usual class: inhibitors; hit rate 0.4% among 340,000; gsp-mutant cells, cAMP HTRF, 30 min; calls by dose curve; cell line not stated here;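 further: intracellular cAMP measured with PDE inhibitor Ro 20-1724 present during compound exposure; potency means the concentration at half of the fitted maximal effect; on the % scale 0 is the no-effect control and ±100 the full control effect; nearly all actives have a fitted effect of over 65% in size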
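Cells in G418 medium, seeded 16-24 h, 37C; buffer exchange to DPBS + 1 mM CaCl2, 0.5 mM MgCl2, 0.05% BSA; cpds in DMSO + […] (300 uM stock), 30 min 37C; HTRF cAMP detection.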
pAkt inh – HTS Assay for Inhibitors of Akt Phophorylation: Primary Screen; Neuro2A IGF-stimulated pAkt S473 HTRF, 20 min; hits give low values; activity change, % for hits at 50 µM; hit rate 0.32% among 360,000; AID 651550, 2012; in the data active means activity change below about -80%; inconclusive means mostly about -51% to -80%; further: on the % scale 0 is the no-effect control and ±100 the full control effect
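Neuro2A cells in DMEM with 0.5% FBS, overnight at 37 deg C, given compound at single 50 µM final, then IGF (6 nM final) for 20 min at 37 deg C. Lysed; phospho-Akt Ser473 by HTRF after 24 h, 665/615 ratio.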
gsp ag – qHTS for Agonist of gsp, the Etiologic Mutation Responsible for Fibrous Dysplasia/McCune-Albright Syndrome: qHTS; gsp mutant cells, cAMP HTRF, 30 min; Potency, µM (highest dose often 76.9 µM), for inactives: top-dose activation (cAMP increase), most hits filed as activators; hit rate 0.13% among 340,000; AID 624287, 2012; active means well fitted activation curve with a large enough effect; inconclusive means small, poorly fitted or top-dose-only effect, or another doubt; inactive means no such curve, though single readings can be large or run the other way; cell line not stated here;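 further: phosphodiesterase inhibitor Ro 20-1724 added with compounds to block cAMP breakdown; potency means the concentration at half of the fitted maximal effect; nearly all actives have a fitted effect of over 60% in size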
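Cells stably selected in G418 were plated at 2000/well, grown 16-24 hr, then given compounds in DMSO with the PDE inhibitor […] (300 uM solution added) for 30 min at 37C; cAMP was read by HTRF.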
* marks the source's active call; other numbers are inactive results; i = inactive; ? = inconclusive; · = no result shown; [ ] = remark or other dose. Compounds with a hit are over-represented: about 1.2% of the library has one in this group of screens.

SMILES	RXFP1 agonist	RXFP1 antagonist	gsp antagonist	pAkt inh	gsp ag
Cc1ccc(OCC(O)Cn2c(=N)n(CCN3CCCCC3)c3ccccc32)cc1 (centres undefined)	2%	-9	9%	-113%*	5%
COc1cc(/C=C2\COC/C(=C\c3cc(OC)c(OC)c(OC)c3)C2=O)cc(OC)c1OC	14%	-63*	?	i	14%
COc1ccccc1/C=C/C=N/n1c(-c2ccc(Cl)cc2)n[nH]c1=S	-1%	-63*	-7%	i	-7%[15.4 µM]
CC(C)=NNc1nc(-c2ccccc2)cs1	0%	-3	12%	i	-11%
CCOc1ccc(C2C=C(c3ccc(C)cc3)Nc3nnnn32)cc1 (centres undefined)	1%	9	40µM*	i	11%
COc1ccc(N2CCN(S(=O)(=O)c3ccc4c(c3)CC(C)N4C(C)=O)CC2)cc1 (centres undefined)	1%	-9	·	·	·
O=C(c1ccccc1F)N1c2nc(-c3ccco3)nn2C2(CCCCC2)[C@@H]2CCCC[C@@H]21	-1%	-65*	·	·	·
O=C(c1ccccc1)c1ccc(N2CCN(C(=O)c3cccc(F)c3F)CC2)c(F)c1	-2%	-11	40µM*	i	?
OC[C@H]1O[C@H](O[C@]2(CCl)O[C@H](CCl)[C@@H](O)[C@@H]2O)[C@H](O)[C@@H](O)[C@H]1Cl	·	-4	·	·	·
CCCCCCC(=O)Nc1nnc(CC)s1	1%	-14	-3%	-123%*	-20%
CC(C)C(=O)Nc1cccc(C(=O)Nc2ccccc2C(=O)O)c1	0%	-7	?	-114%*	-2%
Cn1c(=O)c2c(ncn2CC(=O)Nc2nc3ccc(F)cc3s2)n(C)c1=O	1%	4	-4%	-122%*	?
Cc1ccc(NC(=O)c2nc(S(=O)(=O)Cc3ccccc3C)ncc2Cl)cc1C	0%	-74*	-9%	i	-1%[15.4 µM]
CCOc1ccccc1N1CCN(c2nc3ccccc3nc2C(C#N)C(=O)OC)CC1 (centres undefined)	3%	-11	2%	i	-55%
CCc1cccc(NC(=O)CSc2ncc3c(n2)-c2ccccc2N(Cc2ccccc2C)S3(=O)=O)c1	10%	-1	·	·	·
Cc1ccc(CN2CCc3nc(N4CCN(C)CC4)ncc3C2)s1	3%	-12	·	·	·
CCn1c(SCC(=O)NCCOC)nc2sc(C)c(C)c2c1=O	-1%	·	·	·	·
Cc1cccc(OCC(=O)Nc2cccc(C(=O)Nc3ccccc3C(=O)O)c2)c1	-3%	-10	-13%	i	-14%
CCC(C(=O)N1CCN(c2cc(Cl)ccc2C)CC1)n1nc(C)n2c(cc3occc32)c1=O (centres undefined)	2%	·	·	·	·
CCc1cccc(-n2c(C)nc3c(cnn3-c3ccc(C)c(C)c3)c2=O)c1	1%	·	·	·	·
Cc1cccc(NC(=O)c2ccc(COc3ccc(Cl)cc3Cl)o2)n1	0%	-11	6%	-128%*	6%
O=C(CSc1nc2ccsc2c(=O)n1CC1CCC(C(=O)O)CC1)c1ccc(Cl)cc1 (centres undefined)	3%	-17	22µM*	i	5%[15.4 µM]
CC(C)c1nc(N2CCN(C(=O)c3ccco3)CC2)c(C#N)c2c1COC(C)(C)C2	3%	-61*	-11%	i	-10%
CC(C)c1ccc(NC(=O)c2ccc(CN3CC(=O)N4CCCCC4C3=O)cc2)cc1 (centres undefined)	0%	1	·	·	·
CN(C)CCNC(=O)CCCNC(=O)Cn1cnc2sc3c(c2c1=O)CCCC3	11%	-3	18%	-119%*	?
SMILES	RXFP1 agonist	RXFP1 antagonist	gsp antagonist	pAkt inh	gsp ag
COc1cccc(C(=O)COc2ccc3c(C)c(Cc4ccccc4)c(=O)oc3c2)c1	0%	6	12%	i	0%[15.4 µM]
CN(C)c1nc(-c2cn(CCC#N)c3ccccc23)cs1	1%	-82*	?	i	-11%[15.4 µM]
Cc1cccc(NC(=O)NNC(=O)c2cc3ccccc3cc2O)c1C	-2%	-66*	-15%	i	-2%[15.4 µM]
CCN(C(=O)Cn1c(C(=O)OC)cc2sccc21)c1cccc(C)c1	0%	-11	·	·	·
Cc1ccc(N2CCN(C(=O)c3cnc(N4CCCCC4)c4ccccc34)CC2)c(C)c1	2%	-70*	·	·	·
CC/C(=N/O)C(=O)c1ccc(Br)cc1	-1%	-88*	8%	i	-2%[15.4 µM]
COc1ccc(C(=O)N(Cc2ccco2)Cc2ccc(C)o2)cc1	-2%	-19	·	·	·
C[C@H]1C[C@H]2[C@@H]3CCC4=CC(=O)C=C[C@]4(C)[C@H]3C(=O)C[C@]2(C)[C@@]1(O)C(=O)CO	·	29	·	·	·
CN1N=C(C(N)=O)CCC1=O	·	-3	·	·	·
C=CCOc1c(Cl)cc(CNc2ccc(C)c(Cl)c2)cc1OC	3%	·	·	·	·
COc1ccc(-c2csc(N3CCN(C(=O)c4ccco4)CC3)n2)cc1	1%	-6	50µM*	i	-97%
N#CNC(=Nc1ccccc1)SCc1ccc(C(=O)O)cc1	10%	12	8%	i	5%[15.4 µM]
COc1ccc(Cl)cc1NC(=O)CSc1nnc(C)n2c1cc1occc12	?	6	·	·	·
Cc1ccc(-c2nn(-c3ccccc3)cc2/C=N/n2c(-c3cccs3)n[nH]c2=S)cc1	2%	-96*	?	i	-5%[15.4 µM]
CC(=O)Nc1ccc(NC(=O)c2nc(S(=O)(=O)Cc3ccccc3)ncc2Cl)cc1	-3%	?	-3%	·	-7%
Cc1ccc(C)n1N1C(=O)/C(=C\c2ccc(Cl)cc2)SC1=S	0%	-35	?	i	10%
CCOC(=O)CSc1nc2ccsc2c(=O)n1C1CCN(C(=O)OCC)CC1	2%	14	-32%	i	14%
CC1=C(C(=O)Nc2ccccc2C)C(c2ccccn2)n2nc(SCc3ccccc3F)nc2N1 (centres undefined)	-2%	-1	·	·	·
C[C@H](CO)N1C[C@H](C)[C@@H](CN(C)S(=O)(=O)c2cccc(F)c2)Oc2ncc(Br)cc2C1=O	·	8	·	i	32µM*
O=[N+]([O-])c1ccc(S(=O)Cc2ccccc2)c([N+](=O)[O-])c1 (centres undefined)	·	-103*	-15%	i	-1%
O=C(CN1C(=O)CCC1=O)Nc1nc(-c2ccc(Oc3ccccc3)cc2)cs1	0%	-70*	-23%	i	1%

Assay outcomes (PubChem)
